Screening data deposited in PubChem by National Center for Advancing Translational Sciences (NCATS).
HCV inh: qHTS Assay for Inhibitors of Hepatitis C Virus (HCV). Huh7.5.1 HCVcc-Cre infection, luciferase reporter, 44 h. Potency, µM (series often up to 41.8 µM), inactives show top-dose activity change, negative = inhibition, usual class: inhibitors. 3.4% of 340,000 active; active = well fitted inhibition curve with a large enough effect; inconclusive = small, poorly fitted or top-dose-only effect, or another doubt; inactive = no such curve, though single readings can be large or run the other way; also: potency is read from the fitted curve at half-maximal effect
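Antiviral activity was scored by luciferase reporter output from cells infected with HCVcc-Cre (~0.5 moi) in presence of compound, 44 h infection period, cells seeded 1,000/well 4 h prior.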
Lassa entry inh: qHTS for Inhibitors of binding or entry into cells for Lassa Virus; Potency, µM (doses to about 37.9 µM), inactives show at the highest dose activity change, negative = inhibition, hits mostly inhibitors; 1.2% of 300,000 active; Lassa virus pseudotype entry inhibition, cell reporter; calls by dose curve; tested in HEK293 cells; also: potency is read from the fitted curve at half-maximal effect; nearly all actives have a fitted effect of over 50% in size
HCMV antiviral: qHTS Assay for inhibitors of the human cytomegalovirus (HCMV). activity change, negative = inhibition, % at 57.5 µM. HFF cells, HCMV-luciferase reporter, 72 h; hits give low values. 4.5% of 410,000 active; in the data active = activity change below about -60%; inconclusive = no clear call, values can overlap the other calls; inactive = above about -39%
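Screen run at 2 compound doses on HFFs infected with reporter HCMV, MOI 1 PFU/cell. Luciferase activity from cell lysates at 72 h post infection gave inhibition relative to buffer-only and Salinomycin wells.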
VACV mCherry inh: qHTS for Stage-Specific Inhibitors of Vaccinia Orthopoxvirus: mCherry Reporter Primary qHTS; Potency, µM (top dose mostly 36.5 µM), inactives show at the top dose activity change, negative = inhibition, actives largely listed as inhibitors; Vaccinia virus mCherry reporter infection, fluorescence; AID 720579, 2013; 0.63% of 310,000 active; calls by dose curve; tested in A549 cells; also: potency is read from the fitted curve at half-maximal effect; nearly all actives have a fitted effect of over 35% in size
Vaccinia Venus: qHTS for Stage-Specific Inhibitors of Vaccinia Orthopoxvirus: Venus Reporter Primary qHTS; Vaccinia virus Venus reporter expression, fluorescence; Potency, µM (top dose mostly 36.5 µM), for the others: at the highest dose activity change, negative = inhibition, usual class: inhibitors; 0.46% of 330,000 active; calls by dose curve; tested in A549 cells; also: potency is read from the fitted curve at half-maximal effect; nearly all actives have a fitted effect of over 30% in size
MARV entry inh: qHTS for inhibitors of binding or entry into cells for Marburg Virus | 1.8% of 300,000 active | Marburg virus pseudotyped entry inhibition, cell reporter | Potency, µM (top dose mostly 37.8 µM), for inactives: at the top dose activity change, negative = inhibition, actives largely listed as inhibitors; calls by dose curve; tested in HEK293 cells; also: potency is read from the fitted curve at half-maximal effect
An asterisk follows results filed as active; i = inactive; ? = inconclusive; / = no result given; [ ] = remark or other dose. Compounds with a hit are over-represented: about 7.8% of the library has one in this group of screens. % is scaled to controls: 0 for no effect and ±100 for the full control effect.

SMILES	HCV inh	Lassa entry inh	HCMV antiviral	VACV mCherry inh	Vaccinia Venus	MARV entry inh
c1ccc(-c2nc3c([nH]2)CCc2nonc2-3)cc1	5%	29%	-11	-4%	12%	?
CC(NCCC(c1ccccc1)c1ccccc1)c1ccccc1 (stereo not given)	?	23µM*	-40	?	?	?
C=CCn1c(O)c(C(C)=NCc2cc(OC)cc(OC)c2)c(=O)[nH]c1=O	?	-23%	86	8.9µM*	5µM*	?
COC(=O)C1C(=O)C(C(=O)c2ccccc2)C(=O)CC1(C)C (stereo not given)	2%	/	35	/	/	/
CCCCNC1=CC(=O)C(NCCCC)=CC1=O	-7%	-22%[46.1 µM]	41	?	-6%	?
CCCN1CCN(CCCNC(=O)c2cc3c(=O)[nH]c4ccc(C)cc4c3s2)CC1	?	-19%	-101*	?	-29%	?
COc1ccc(OC)c(/C=C/C(=O)N2CCCc3ccccc32)c1	10µM*	?	-31	i	-12%	?
O=C(Nc1nnc(SCc2ccc(F)cc2)s1)c1ccccn1	?	?	-99*	?	?	?
Cc1ccccc1C(=O)N1CCc2cc(-c3csc(NC(=O)CN4CCCC4)n3)ccc21	?	?	-79*	i	-13%	?
C/C(=N\NC(=O)c1c[nH]c2ccccc12)c1ccc2c(c1)OCO2	-14%	/	4	/	/	/
CCOc1ccc(S(=O)(=O)N2CCC(C(=O)N3CCN(c4ccccc4F)CC3)CC2)cc1C	?	7.1µM*	9	?	?	?
Cc1ccccc1OCC(=O)Nc1cccc(C(=O)OCc2cc(=O)n3c(C)csc3n2)c1	/	14%[46.1 µM]	-89*	-14%	-20%	/
CCOc1ccc(S(=O)(=O)N2c3ccccc3CC2C)cc1 (stereo not given)	8.9µM*	?	-37	/	/	?
Cc1ccc(CC(=O)N2CCN(c3ccc([N+](=O)[O-])cc3)CC2)cc1	?	-5%[46.1 µM]	-21	-16%	-17%	?
C[C@@H]1Cc2ccccc2N1NC(=O)c1ccc(Cl)c(S(N)(=O)=O)c1	/	/	/	/	/	5%
CCOC(=O)c1c(C)nc2c(c(SC)nn2-c2ccccc2)c1N	10µM*	6%	-30	/	-9%	?
COc1ccc(CNC(=O)c2ccc3c(=O)n(-c4ccccc4)c(=O)[nH]c3c2)cc1	?	?	/	-4%	0%	-12%[46.1 µM]
Nc1c(C(=O)NCCc2ccccc2)sc2nc(N3CCOCC3)c3c(c12)CCCC3	?	3%	?	?	-26%	-17%[46.1 µM]
CCC1CCCCN1C(=S)NN=C(C)c1ccccn1 (stereo not given)	/	/	-98*	/	/	/
Cc1ccc(CCNc2ccc3ccccc3c2)cn1	-8%	?	-63*	-11%[1.46 µM]	6%	?
O=C(COc1ccccc1)NCC(=O)Nc1ccc(S(=O)(=O)NCc2ccco2)cc1	17%	-8%	-103*	/	-17%	4%
CCN(CC)c1cc(C)c2cc(NC(=O)/C=C/c3ccccc3Cl)ccc2n1	/	-18%[46.1 µM]	-107*	-9%	-16%	-20%[46.1 µM]
CC(C)(C)c1ccc(OCC(=O)N2CCN(c3ncccn3)CC2)cc1	-3%	/	/	/	/	/
COc1cccc(CNC(=O)Cc2ccc(-n3c(=O)[nH]c4ccccc4c3=O)cc2)c1	-6%	?	-97*	-26%	-20%	?
O=C(Nc1ccc(Cl)cc1)C1CCN(S(=O)(=O)c2ccc(Br)s2)CC1	/	?	-96*	-25%	-14%	-15%[46.1 µM]
SMILES	HCV inh	Lassa entry inh	HCMV antiviral	VACV mCherry inh	Vaccinia Venus	MARV entry inh
O=C(c1ccc(Cl)c(S(=O)(=O)N2CCCCCC2)c1)N1CCN(c2ccccn2)CC1	7.1µM*	?	-81*	?	?	?
COc1ccc(/C=N\NC(=O)COc2ccc(C(C)(C)C)cc2)cc1Cn1nc(C)cc1C	-6%	2.2µM*	-10	/	?	?
CSc1ccccc1C(=O)NCCc1ccc(S(=O)(=O)N2CCCCC2)cc1	5%	0%	-102*	/	/	18%
COc1ccccc1Nc1c2c(nc3ccc(NC(=O)c4ccccc4F)cc13)CCCC2	/	?	-100*	?	?	3.2µM*
COc1ccccc1CN1CCC(CNC(=O)c2cnn(-c3ccc(C)c(C)c3)c2C2CCN(C(=O)OC(C)(C)C)CC2)CC1	/	9%[46.1 µM]	?	?	?	/
CC1=C/C(=C\c2ccc(N(C)C)cc2)c2ccccc21	/	/	/	-21%	-16%	/
CCOc1ccc(C(=O)Nc2ccccc2OCc2cc(=O)n3ccccc3n2)cc1	/	13%[46.1 µM]	20	-12%	-21%	/
COc1cc(NC(=O)CN2C(=O)CN(C)C2=O)c(C)cc1[N+](=O)[O-]	-24%	?	-2	-3%	2%	?
O=C(NNc1ccccc1Br)C(O)(c1cccc(C(F)(F)F)c1)c1cccc(C(F)(F)F)c1	?	?	-99*	11µM*	?	?
C/C(=N\Nc1nc(N)cc(Cl)n1)c1ccc(F)cc1	?	/	-6	-11%	-14%	/
O=C1CCC(=O)N1c1ccccc1OS(=O)(=O)c1ccccc1	31%	6%	-97*	-6%	-7%	?
COc1cc(-c2cnc3c(NC=O)cc(-c4ccc(C)cc4)cn23)cc(OC)c1OC	/	/	-76*	?	?	/
CC(C)(C)c1ccc(OCC(=O)N2CCN(c3ccccn3)CC2)cc1	-15%	/	-94*	/	/	/
CC(=O)Nc1ccc(Nc2cc(C)nc3c(-c4ccc(Cl)cc4)cnn23)cc1	?	?	-70*	?	-23%	?
COc1ccc(Nc2nc(Nc3ccc(OC)cc3OC)nc(N3CCOCC3)n2)c(OC)c1	/	-18%[46.1 µM]	-24	-9%[7.34 µM]	-15%[7.34 µM]	1µM*
CCC(=O)Nc1cc2[nH]c(=O)cc(C)c2cc1C	10%	/	-18	/	/	/
Cc1ccc(N(C(=O)CNC(=O)c2ccco2)C(C(=O)NCC2CCCO2)c2ccccc2)cc1C (stereo not given)	5%	/	-67*	-21%	-23%	-26%[46.1 µM]
